KCNH2 3.1 inh: inhibitors of human KCNH2 3.1 potassium channel isoform. U2OS KCNH2 3.1, thallium flux FluxOr; active compounds read low. AID 720553. activity change, % (tested at about 1.8 µM). actives 0.95% (n = 340,000);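 active means maximum activity change below -70%; inconclusive means maximum activity change from -70% to -50%; inactive means maximum activity change above -50%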;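 further: thallium influx rate constant from kinetic fluorescence after stimulation buffer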
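Thallium flux read-out: FluxOr dye with Red40 quencher in HBSS/HEPES, 45 min at RT. Rate constants from kinetic reads were normalized to positive and negative DMSO controls. Cells: U2OS virally expressing the 3.1 isoform.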
SW480 rereplic: DNA re-replication induction in SW480 cells; SW480 DNA re-replication, Hoechst DNA content imaging, 48 h; Potency, µM (doses to about 46.1 µM), usual class: activators; actives 1.8% (n = 340,000); further: nearly all actives have a fitted effect of over 55% in size
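SW480 cells exposed to compounds for 48 hr at 37 C, 5% CO2, then Hoechst-stained 40 min. Nuclear DNA content imaged by fluorescence scanning (405 nm excitation, 500-530 nm emission); re-replication scored as increased high-intensity nuclei.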
KB-V1 cytotox: KB-V1 MDR subline cytotoxicity. KB-V1 MDR cells viability, CellTiter-Glo, 72 h. Potency, µM (series often up to 46.1 µM), hits mostly cytotoxic. actives 3.4% (n = 400,000); further: nearly all actives have a fitted effect of over 60% in size
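Drug-selected KB-V1 cells, grown in DMEM lacking phenol red with 10% FBS, receive compound titrations; after three days at 37 degrees C, surviving cell ATP is quantified by CellTiter-Glo luminescence and responses normalized and curve-fitted.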
KCNH2 WT inh: KCNH2 (human, wildtype) channel inhibition; Q12809; U2OS, BacMam KCNH2, thallium flux FluxOr; active compounds read low; activity change, % at 1.84 µM; actives 0.37% (n = 340,000); AID 720551;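 active means maximum activity change below -70%; inconclusive means maximum activity change between -70% and -50%; inactive means maximum activity change above -50%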
Target sequence (Q12809 whole entry, looked up): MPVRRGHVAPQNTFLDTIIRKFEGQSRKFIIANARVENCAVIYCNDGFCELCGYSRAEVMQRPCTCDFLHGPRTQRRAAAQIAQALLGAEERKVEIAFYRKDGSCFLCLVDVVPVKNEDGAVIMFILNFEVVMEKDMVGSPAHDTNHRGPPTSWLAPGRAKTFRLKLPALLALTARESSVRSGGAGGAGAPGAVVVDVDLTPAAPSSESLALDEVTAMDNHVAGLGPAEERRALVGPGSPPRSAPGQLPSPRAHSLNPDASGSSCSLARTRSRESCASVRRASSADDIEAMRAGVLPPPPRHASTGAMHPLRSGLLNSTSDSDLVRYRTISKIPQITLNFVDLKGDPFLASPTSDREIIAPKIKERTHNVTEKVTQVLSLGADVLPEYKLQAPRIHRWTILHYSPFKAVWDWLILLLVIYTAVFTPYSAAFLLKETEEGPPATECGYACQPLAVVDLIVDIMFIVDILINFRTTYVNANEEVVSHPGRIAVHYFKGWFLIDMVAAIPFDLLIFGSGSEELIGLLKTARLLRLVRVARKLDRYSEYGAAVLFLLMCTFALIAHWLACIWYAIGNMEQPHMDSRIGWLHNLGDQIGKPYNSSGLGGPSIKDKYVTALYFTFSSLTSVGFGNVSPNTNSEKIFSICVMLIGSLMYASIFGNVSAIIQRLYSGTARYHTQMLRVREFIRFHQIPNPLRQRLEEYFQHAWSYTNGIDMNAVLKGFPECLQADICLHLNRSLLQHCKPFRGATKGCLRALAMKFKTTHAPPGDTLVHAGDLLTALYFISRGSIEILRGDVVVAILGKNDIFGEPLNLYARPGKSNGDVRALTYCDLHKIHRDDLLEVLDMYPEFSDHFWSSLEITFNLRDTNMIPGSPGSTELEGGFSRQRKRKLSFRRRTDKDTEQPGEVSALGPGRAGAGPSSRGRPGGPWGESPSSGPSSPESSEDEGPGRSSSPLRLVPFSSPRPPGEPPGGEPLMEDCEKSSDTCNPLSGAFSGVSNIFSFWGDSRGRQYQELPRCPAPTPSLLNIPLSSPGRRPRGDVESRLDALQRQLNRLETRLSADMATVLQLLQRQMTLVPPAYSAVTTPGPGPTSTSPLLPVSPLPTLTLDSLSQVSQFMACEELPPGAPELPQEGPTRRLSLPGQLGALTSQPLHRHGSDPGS
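U2OS cells transduced with wild-type KCNH2 virus are loaded with FluxOr dye for 45 min, and thallium flux is measured in kinetic reads before and after stimulation buffer. Rate constants are normalized to DMSO controls.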
KB-3-1 tox: KB-3-1 parental cell cytotoxicity. Potency, µM (highest dose often 46.1 µM), most hits filed as cytotoxic. actives 1.4% (n = 400,000). KB-3-1 viability, CellTiter-Glo ATP luminescence, 72 h. AID 1347075; further: nearly all actives have a fitted effect of over 60% in size
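72 h, 37 °C compound treatment of KB-3-1 parental cells; CellTiter-Glo added, 10 min, luminescence read. Data corrected against DMSO-only plates and normalized before curve fitting.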
MCF10A rerep: induces DNA re-replication in MCF 10a normal breast cells | Potency, µM (doses to about 46.1 µM), hits mostly activators | actives 2.9% (n = 350,000) | MCF 10A DNA re-replication, Hoechst nuclear intensity, 48 h; further: nearly all actives have a fitted effect of over 50% in size
Of the large screens only hits and unclear results are named; the others gave an inactive call. The list is not random: actives were taken first. Their share in the collection is about 7.6%. Unless noted, the call rests on the fitted dose curve; in most records, active means well fitted curve in the direction sought with a large enough effect; inconclusive means small, poorly fitted or top-dose-only effect, or another doubt; inactive means no such curve, though single readings can be large; an effect the other way counts as inactive or inconclusive.

O=C1c2oc3ccc(F)cc3c(=O)c2C(c2ccccc2)N1CC1CCCO1 (stereo not given)	KB-V1 cytotox 8.2µM
CC(C)N(C(=O)CSc1nnc(Cn2nnc3ccccc32)n1C)C(C)C	none
O=C(C1CCN(Cc2ccc(F)cc2)CC1)N(CCc1ccccc1)Cc1ccccc1	KB-3-1 tox 16µM, MCF10A rerep inconclusive
O=C(Nc1ccc(S(=O)(=O)NCc2ccco2)cc1)C1CCCCC1	KB-V1 cytotox inconclusive
Cc1ccc(C2NC(c3ccc4c(c3)OCO4)=CC(c3cc(Br)ccc3O)N2)cc1 (stereo not given)	none (no result: KCNH2 3.1 inh, SW480 rereplic, KCNH2 WT inh, MCF10A rerep)
O=C(CCS(=O)(=O)c1ccccc1)Nc1nnc(C(F)(F)F)s1	SW480 rereplic 13µM, KB-V1 cytotox inconclusive, KB-3-1 tox inconclusive, MCF10A rerep 23µM
Cc1cc(=O)[nH]c(N=N/C(=N/Nc2ccc(O)cc2)c2ccccc2)n1	KB-3-1 tox inconclusive, MCF10A rerep inconclusive
CCOCCCNC(=O)/C(C#N)=C/c1cc(OC)c(O)c([N+](=O)[O-])c1	SW480 rereplic inconclusive, KB-V1 cytotox 5.8µM, KB-3-1 tox 7.3µM, MCF10A rerep 4.6µM
Cc1ccc(S(=O)(=O)N2CCC(C(=O)Nc3ccccc3N3CCCCC3)CC2)cc1	none
N=C(N)c1ccc(N=Nc2c(O)ccc3c2[nH]c2ccccc23)cc1	KB-3-1 tox inconclusive
CN(CC(=O)Nc1cc(Cl)cc(Cl)c1)Cc1cccs1	SW480 rereplic inconclusive, MCF10A rerep inconclusive
Cc1cc(C)nc(N2CCC(C(=O)N3CCN(c4cc(Cl)ccc4C)CC3)CC2)n1	SW480 rereplic inconclusive, KB-V1 cytotox 4.1µM, KB-3-1 tox inconclusive, MCF10A rerep inconclusive (no result: KCNH2 3.1 inh)
COc1ccccc1C(=O)NCC(=O)N1CC=C(c2ccccc2)CC1	KB-V1 cytotox 16µM, KB-3-1 tox inconclusive
O=C(NC(Cc1c[nH]c2ccccc12)C(=O)O)c1cccc(S(=O)(=O)N2CCCCC2)c1 (stereo not given)	none (no result: SW480 rereplic, MCF10A rerep)
Cc1ccnc(NC(=O)c2ccc3c(c2)OCO3)c1	KB-V1 cytotox 18.4µM, KB-3-1 tox 16.4µM
Cc1ccc(C)c(/C=N/Nc2ccccn2)c1	none
COC(C(=O)NC1CCCCCCC1)c1ccccc1 (stereo not given)	KB-V1 cytotox 18µM
Cc1ccc(C(=O)Nc2ccc(Cl)cc2C)c(Cl)c1	KB-V1 cytotox 16µM
Cc1ccc(C)c(Cn2c(=O)n(CCCC(=O)NCc3ccco3)c(=O)c3sccc32)c1	SW480 rereplic inconclusive, KB-V1 cytotox inconclusive, KB-3-1 tox 5.8µM, MCF10A rerep 13µM
CNC(=S)N1CCC(Cc2ccccc2)CC1	none
CC(C)SC1=NC(C)(C)C=C(/C=C/c2ccc(Cl)cc2Cl)N1	SW480 rereplic inconclusive, KB-3-1 tox inconclusive, MCF10A rerep 8.2µM
CC(Oc1ccccc1Cl)C(=O)/C=C/N(C)C (stereo not given)	KB-V1 cytotox inconclusive, MCF10A rerep 18.4µM
Cc1cccc(N2CCN(C(=O)Cc3cn(C)c4ccccc34)CC2)c1C	SW480 rereplic inconclusive, KB-V1 cytotox 18µM, KB-3-1 tox inconclusive, MCF10A rerep 18µM

Compound activity from PubChem BioAssay.
